The source of these data is PubChem BioAssay AID1851 (National Center for Advancing Translational Sciences (NCATS), 2009).

SMILES strings stand for the structures. Screen size: about 16,000 compounds; about 5,800 (36%) were called active. Inconclusive results (about 23%) are left out. The list shows a part of the results. Unmarked numbers belong to inactive results. The call rests on the fitted dose curve; in most records, active means well fitted curve in the direction sought with a large enough effect; inconclusive means small, poorly fitted or top-dose-only effect, or effect the other way; inactive means no such curve, though single readings can be large or run the other way.
On the % scale 0 is the no-effect control and ±100 the full control effect.

Sequence of Cytochrome P450 2C19 (Homo sapiens) (P33261 whole entry, looked up): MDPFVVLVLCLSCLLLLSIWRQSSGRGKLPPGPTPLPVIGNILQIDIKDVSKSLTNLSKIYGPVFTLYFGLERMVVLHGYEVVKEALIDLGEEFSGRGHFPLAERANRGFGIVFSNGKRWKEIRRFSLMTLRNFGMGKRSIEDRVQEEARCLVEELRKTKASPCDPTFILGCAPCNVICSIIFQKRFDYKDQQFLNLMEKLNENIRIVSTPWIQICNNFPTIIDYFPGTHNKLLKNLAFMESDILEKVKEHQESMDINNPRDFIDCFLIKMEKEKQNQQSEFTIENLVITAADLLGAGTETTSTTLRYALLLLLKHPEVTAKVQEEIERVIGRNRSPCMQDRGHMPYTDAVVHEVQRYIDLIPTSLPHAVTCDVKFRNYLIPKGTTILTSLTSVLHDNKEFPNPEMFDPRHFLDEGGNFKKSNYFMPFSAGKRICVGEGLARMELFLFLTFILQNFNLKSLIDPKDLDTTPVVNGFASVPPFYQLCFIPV

This experiment concerns the target Cytochrome P450 2C19 (Homo sapiens) (UniProt P33261). The experiment can be described thus: Cytochrome panel assay with activity outcomes. The conditions noted are these: recombinant CYP, pro-luciferin dealkylation, luminescence, p450-cyp2c19; series mostly up to 57.1 µM; activity, negative = inhibition: at the top concentration.
On to `Cc1ccccc1-c1cncnc1NCc1ccccc1`, for which the AC50 was 2 µM (active).
Same read-out and setting: the same measure for `Cc1nc(SCC(=O)c2ccc(Cl)s2)c2oc3ccccc3c2n1`: 0.178 µM (active).
Still for that read-out and setting: the same measure for `c1ccc(Nc2ncncc2-c2ccc3c(c2)OCO3)cc1`: 0.251 µM (active); for `O=C1C2CCCN2C(c2ccccc2F)N1c1ccc(Cl)cc1` (stereo not given): 25.1 µM (active); for `Clc1ccc(/C=N/Nc2nnc(-c3ncc[nH]3)c3ccccc23)cc1`: 11.2 µM (active).
In the case of `CCS(=O)(=O)N1CCC(C(=O)NCCN2CCN(Cc3ccccc3)CC2)CC1`, the “activity, negative = inhibition” value is -5.92%.
As for `C#C[C@H](N)CCC(=O)O`, the “activity, negative = inhibition” value was 75.3%.
For the compound `O=C(Oc1ccccc1)N1CCC2(CC1)CCN(c1ccccc1)CC2`, the “activity, negative = inhibition” value is -34.4%.
On the same count and under the same terms, the same measure for `CN(C)c1ccnc(-c2ccccc2C(F)(F)F)n1`: -34.4%.
In the case of `CC1(C)C(=O)C(c2ccccc2)=C2CN3C(=O)N(CCc4ccccc4)C(=O)C3(Cc3ccccc3)C=C21` (stereo not given), the “activity, negative = inhibition” value is -37.3%.
Still for that read-out and setting: the same measure for `O=C(O)CCCCCn1c(SCC(=O)N2CCCC2)nc2ccsc2c1=O`: 16.5%.
As for `CC[C@@H]1OC(=O)[C@H](C)[C@H](O[C@@H]2C[C@](C)(OC)[C@H](O)[C@H](C)O2)[C@H](C)[C@H](O[C@@H]2O[C@@H](C)C[C@@H](N(C)C)[C@@H]2O)[C@](C)(O)C[C@H](C)C(=O)[C@H](C)[C@H](O)[C@]1(C)O`, the activity, negative = inhibition is 0.695% [at 25.6 µM].
For the compound `O=C(/C=C\NCC(=O)c1ccccc1)c1ccccc1`, the AC50 is 3.98 µM (active).
`COc1ccc(NC(C)=O)cc1NC(=O)CN1CCN(CC(=O)Nc2ccccc2Cl)CC1`: the AC50 is 7.94 µM (active).
Regarding `CCn1c(SC)nnc1C1CCN(S(=O)(=O)c2ccc(OC)cc2)CC1`, the “activity, negative = inhibition” value was -16.5%.
The same measure, in the same setting: the same measure for `O=S(=O)(O)c1ccc2cc(N=Nc3cc(S(=O)(=O)O)c4cccnc4c3O)ccc2c1`: -22.6% [at 11.4 µM].
On to `Cc1ccccc1-c1cc(NCc2cccnc2)ncn1`, for which the concentration at half-maximal activity (AC50) was 10 µM (active).
On the same count and under the same terms, the same measure for `CCN(c1ccccc1)S(=O)(=O)c1ccc(NC(=S)NC(=O)c2ccc(Br)o2)cc1`: 8.91 µM (active); for `Cc1cccc(OC2(c3ccccc3)OC(=O)c3ccccc32)c1C` (stereo not given): 2.51 µM (active).
With `COc1ccc(CNc2nc(-c3ccc(C(=O)N(C)C)cc3)nc3ccccc23)c(OC)c1`, the half-maximal activity concentration (AC50) is 15.8 µM (active).
Still for that read-out and setting: for `CCOc1cc(/C=N/NC(=O)COc2cccc(C)c2)ccc1OC(=O)c1cccs1` the value was 8.91 µM (active).
Consider `O=C(CSCc1ccc(Cl)cc1)Nc1nccs1`, for which the AC50 was 2.51 µM (active).
Same read-out and setting: for `C[C@@H](C(=O)NCCc1c[nH]c2ccccc12)[C@@H]1C[C@@]1(C)[C@@H](NC(=O)OCc1ccccc1)c1ccccc1` the value was 0.794 µM (active); for `Cc1ccc(Nc2c([N+](=O)[O-])ccc3c2=NC2(CCCCC2)N=3)cc1`, 2.82 µM (active).
As for `COc1ccc(OC)c(S(=O)(=O)N2CCC(C(=O)Nc3ccc(C)c(C)c3)CC2)c1`, the concentration at half-maximal activity (AC50) was 14.1 µM (active).
As to `NC(=O)OCC(COC(N)=O)c1ccccc1`, the “activity, negative = inhibition” value is -44.6%.
On the same count and under the same terms, the same measure for `NC(=O)N1c2ccccc2C=Cc2ccccc21`: -26.8% [at 25.6 µM].
`COc1ccccc1-c1c(C(F)(F)F)oc2cc(OC(=O)c3cccc([N+](=O)[O-])c3C)ccc2c1=O`: the AC50 is 0.631 µM (active).
`Cc1c(NC(=S)N/N=C/c2ccc(O)cc2)c(=O)n(-c2ccccc2)n1C`: the “activity, negative = inhibition” value is -16.2%.
Take `CCOc1cc(/C=C2/C(=O)N(c3ccccc3)N=C2C)ccc1OC(=O)c1ccco1`: the AC50 is 14.1 µM (active).

For orientation: AC50 means the midpoint of the concentration-response curve, whichever way the signal moves.
